Assay outcomes from PubChem BioAssay.
ARNT-TACC3 inh: ARNT/TACC3 interaction disruption. AlphaScreen His-ARNT PAS-B/GST-TACC3 binding, luminescence; TACC3 fragment carries E629A point mutation. inhibition, % at 9.99 µM. 390,000 tested, 0.66% active. AID 623870;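 active = mean inhibition of replicates at least 50% and at least half of replicates each reaching 50%; inconclusive = half or more replicates reach 50% but mean below 50%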;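 note: 0% = complete ARNT plus TACC3 wells and 100% = ARNT alone without TACC3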
AI-2 QS modul: Vibrio harveyi AI-2 quorum sensing modulation. Vibrio harveyi JMH597 AI-2 luminescence/OD600 ratio, 9 h; hits give low values; strain lacks LuxN and CqsS sensors; 0 = neutral-control median. activity change, % at 7.5 µM. 300,000 tested, 0.4% active; in the data active = activity change below about -75%, passing the limit was not always enough; inconclusive = no clear call, values can overlap the other calls;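 note: luminescence divided by OD600 gain over 9 h not by final OD600 alone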
Rin1-Abl PPI inh: human Rin1-Abl interaction inhibition. 360,000 tested, 0.4% active. AID 588664. TR-FRET Rin1/Abl binding, biochemical. inhibition, % at 7.35 µM. P00519+Q13671; in the data active = inhibition above about 5%, passing the limit was not always enough
sPLA2-III inh: Blocks human group III sPLA2 activity; Q9NZ20; QFRET BODIPY PC-A2 liposome hydrolysis, fluorescence; inhibition, % at 12.2 µM; 370,000 tested, 0.56% active; AID 743126;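 active = inhibition above mean plus 3 SD of compounds lying within the high and low control bounds, cut at about 19% in these data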;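 note: 0% = median of test compound wells and 100% = no enzyme DMSO wells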
Target sequence (Q9NZ20 whole entry, looked up): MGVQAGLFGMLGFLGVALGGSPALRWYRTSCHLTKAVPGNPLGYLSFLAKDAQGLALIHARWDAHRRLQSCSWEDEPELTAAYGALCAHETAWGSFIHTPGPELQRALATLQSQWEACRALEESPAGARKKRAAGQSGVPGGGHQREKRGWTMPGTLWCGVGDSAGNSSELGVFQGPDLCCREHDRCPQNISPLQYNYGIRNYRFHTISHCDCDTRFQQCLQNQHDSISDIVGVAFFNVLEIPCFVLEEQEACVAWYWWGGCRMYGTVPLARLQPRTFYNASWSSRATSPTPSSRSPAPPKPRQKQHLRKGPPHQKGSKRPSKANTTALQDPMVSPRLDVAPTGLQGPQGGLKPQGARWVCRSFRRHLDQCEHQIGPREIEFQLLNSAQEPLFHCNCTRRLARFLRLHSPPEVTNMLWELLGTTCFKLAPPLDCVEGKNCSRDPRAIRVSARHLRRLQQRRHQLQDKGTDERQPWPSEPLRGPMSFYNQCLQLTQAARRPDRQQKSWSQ
JMH597 growth rt: retest: blocks Vibrio harveyi JMH597 growth; 750 tested, 1% active; OD600 absorbance, 9 h; lacks LuxN and CqsS sensors; growth inhibition, % at 7.5 µM; shares compounds with AI-2 QS modul; AID 2726;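 active = every replicate shows growth inhibition above 50%; inconclusive = at least half, but not all, replicates pass that cutoff; inactive = fewer than half of replicates pass it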
BB721 const-QS lum: retest counter-screen: BB721 constitutive quorum sensing luminescence decrease. shares compounds with AI-2 QS modul. Vibrio harveyi BB721 luminescence, 9 h. inhibition, % at 7.5 µM. 750 tested, 95% active;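 active = inhibition above about 80% in every replicate, not just on average, limit read from the data; inconclusive = at least half of replicates past the limit, but not all; inactive = fewer than half of replicates past the limit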
BB721 growth rt: retest Vibrio harveyi BB721 growth inhibition. shares compounds with AI-2 QS modul. OD600 absorbance, 9 h. growth inhibition, % at 7.5 µM. 750 tested, 3% active. AID 2728;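 active = every replicate shows growth inhibition above 50%; inconclusive = at least half but not all replicates above 50% inhibition; inactive = under half of replicates above 50% inhibition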
AI-2 QS JMH597: Vibrio harveyi AI-2 signaling luminescence modulation – JMH597 strain, confirmation; shares compounds with AI-2 QS modul; Vibrio harveyi JMH597 AI-2 quorum sensing luminescence, 9 h; luxN and CqsS knockout, AI-2 only; inhibition, % at 7.5 µM; 750 tested, 97% active; AID 2736;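 active = every replicate shows more than 75% inhibition of signal versus neutral control wells; inconclusive = half to three quarters of replicates exceed 75% inhibition; inactive = fewer than half of replicates exceed 75% inhibition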
Rin1-Abl confirm: Rin1-Abl interaction inhibition confirmation. 1,300 tested, 49% active. TR-FRET Rin1-Abl binding, purified proteins. AID 602124. inhibition, % at 7.35 µM. shares compounds with Rin1-Abl PPI inh
GFP quencher: counter-screen for Rin1-Abl inhibitors: GFP fluorescence quenchers; shares compounds with Rin1-Abl PPI inh; AID 602125; inhibition, % at 6.75 µM; inhibitors/quenchers counterscreen; 1,300 tested, 8.5% active;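 note: ABL1-eGFP fusion protein alone without its partner RIN1-SBP; 0% = protein with vehicle and 100% = wells lacking protein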
GFP quench dose: quenches GFP in dose response, Rin1-Abl counter-screen. shares compounds with Rin1-Abl PPI inh. GFP fluorescence interference/quenching counterscreen. IC50, µM. 230 tested, under 10 active; call rule not given here;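 note: ABL1-eGFP fusion protein alone without its RIN1 binding partner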
hGIII sPLA2 conf: human GIII-sPLA2 inhibition, confirmation | 2,000 tested, 34% active | recombinant hGIII-sPLA2, BODIPY PC-A2 QFRET fluorescence | inhibition, % at 12.2 µM | shares compounds with sPLA2-III inh;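 active = mean inhibition across triplicates above the hit cutoff set in the earlier primary screen, cut at about 19% in these data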;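 note: 0% = enzyme with DMSO and 100% = DMSO wells lacking enzyme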
BODIPY interf: optically interferes with 535nm fluorescence in sPLA2 counter-screen. shares compounds with sPLA2-III inh. BODIPY FL product fluorescence interference, QFRET. inhibition, % at 12.2 µM. 2,000 tested, 8.5% active. AID 743282;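 active = average inhibition above the solvent-only control mean plus 3 SD, cut at about 6% in these data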;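 note: 0% = DMSO with substrate plus product and 100% = DMSO with substrate alone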
* hit, by the source's call; ? = inconclusive; nt = not tested or not shown. Only some compounds are listed: those with a hit (about 1.5% of all), similar ones and a draw of the others. Cut-off read from the data, not from the text of the source, unless noted: active = inhibition above about 6.5%; inactive = the rest.

SMILES	ARNT-TACC3 inh	AI-2 QS modul	Rin1-Abl PPI inh	sPLA2-III inh	Rin1-Abl confirm	GFP quencher	others
CCSc1nnc(NC(=O)CSc2nc3c(c(=O)n2CC)SC(C)C3)s1 (stereo not drawn)	-1	19	-1	1	nt	nt
O=C(NC1CCCCC1)c1cccnc1C(=O)O	13	-4	5.9*	3	2	0
O=C1C(NS(=O)(=O)c2cccs2)=C(N2CCOCC2)C(=O)c2ccccc21	11	5	-13	9	nt	nt
CO[C@@H]1CN(C)C(=O)c2cc(NC(=O)c3ccccc3)ccc2OC[C@H](C)N(C(=O)C2CC2)C[C@@H]1C	2	nt	nt	nt	nt	nt
CCC(COC(=O)c1ccccc1)Oc1cc(NCc2ccccc2)c2ncn(C(C)C)c2c1 (stereo not drawn)	17	nt	-1	1	nt	nt
Cc1ccc(S(=O)(=O)Nc2ccc3c(c2)C(=O)N([C@@H](C)CO)C[C@H](C)[C@@H](CN(C)C(=O)Nc2ccccc2)OCCCC[C@H](C)O3)cc1	7	nt	nt	nt	nt	nt
O=C(NN=c1c(=O)c2ccccc2c1=O)c1ccccc1	11	47	23*	6	29*	0	GFP quench dose=>68
CN(C)C(=O)c1cccc(-c2ccc3c(c2)[C@@H]2[C@@H](CCN2C(=O)Nc2ccc(F)cc2)[C@H](CO)N3C)c1	0	nt	nt	nt	nt	nt
COc1ccc2nc(NNC(=O)C3COc4ccccc4O3)sc2c1 (stereo not drawn)	12	-85*	-1	22*	nt	nt	JMH597 growth rt=28;BB721 const-QS lum=92*;BB721 growth rt=23;AI-2 QS JMH597=95*;hGIII sPLA2 conf=18;BODIPY interf=2
COc1cccc(C(=O)Nc2ccc3c(c2)OC[C@@H](C)N(C)C[C@H](C)[C@@H](OC)CN(C)C3=O)c1	-8	nt	nt	nt	nt	nt
O=C(COC(=O)c1ccc(Cl)s1)c1cc2ccccc2o1	-5	-95*	-2	-40	nt	nt	JMH597 growth rt=21;BB721 const-QS lum=99*;BB721 growth rt=29;AI-2 QS JMH597=99*
CN1CC2(C)OC(=O)C(Cl)=C2CC1c1ccccc1 (stereo not drawn)	-1	10	6.2*	2	0	-2
C[C@@H]1CN([C@@H](C)CO)C(=O)c2cccc(NC(=O)C3CC3)c2O[C@@H]1CN(C)C(=O)Nc1ccc2c(c1)OCO2	-3	nt	nt	nt	nt	nt
O=C(CC1SCCNC1=O)Nc1cc(Cl)cc(Cl)c1 (stereo not drawn)	-4	-68	11*	-7	17*	0	GFP quench dose=>68
Cc1csc2c(NC3CCN(Cc4ccccc4)CC3)ncnc12	6	12	5.6*	-11	0	0
C[C@H]1CN([C@@H](C)CO)S(=O)(=O)c2ccc(-c3cccnc3)cc2O[C@H]1CN(C)C(=O)c1ccc2c(c1)OCO2	-4	nt	nt	nt	nt	nt
c1ccc(OCCCc2nc(-c3cccnc3)no2)cc1	2	-93*	2	-1	nt	nt	JMH597 growth rt=7;BB721 const-QS lum=98*;BB721 growth rt=-15;AI-2 QS JMH597=99*
CCCCSc1nnc(-c2ccc(NC(=O)CCc3ccccc3)cc2)n1C	-1	15	6.2*	-5	9.0*	1
COc1ccc(F)cc1C(=O)C1CCCN(Cc2cn(C)c3ccccc23)C1 (stereo not drawn)	30	28	9.9*	-11	1	-2
Cc1ccc(NC(=O)CCCC2CCCCC2)c(O)c1	-3	-91*	4	-45	nt	nt	JMH597 growth rt=-16;BB721 const-QS lum=97*;BB721 growth rt=1;AI-2 QS JMH597=98*
COc1cccc(NC(=O)Cc2ccc3ccccc3c2)c1	22	-84*	3	-16	nt	nt	JMH597 growth rt=22;BB721 const-QS lum=89*;BB721 growth rt=14;AI-2 QS JMH597=92*
C[C@@H]1CN([C@H](C)CO)C(=O)c2cccc(NC(=O)NC3CCCCC3)c2O[C@H]1CN(C)S(C)(=O)=O	-4	nt	nt	nt	nt	nt
CCCc1cc(=O)[nH]c(SCC(=O)NC2CCCCCCC2)n1	-1	nt	9.1*	8	1	-1
Cc1cc(C)c(CN2CCN(CCCn3ccc(NC(=O)OCc4ccccc4)nc3=O)CC2)c(C)c1	9	nt	7.9*	2	8.0*	2
Oc1c(C(Nc2cccc(C(F)(F)F)c2)c2cccnc2)ccc2cccnc12 (stereo not drawn)	21	23	4	6	nt	nt
SMILES	ARNT-TACC3 inh	AI-2 QS modul	Rin1-Abl PPI inh	sPLA2-III inh	Rin1-Abl confirm	GFP quencher	others
O=C(COc1ncnc2c1cnn2-c1ccccc1)Nc1ccc(S(=O)(=O)N2CCCCC2)cc1	-6	-8	8.8*	-18	6	0
CCCCOc1ccc(C(=O)N2CCN(CC(=O)Nc3ccc(C)cc3)CC2)cc1OC	nt	16	8.6*	-1	11*	-1
O=C(O)CCSC1CC(=O)N(c2ccccc2)C1=O (stereo not drawn)	-4	11	1	0	nt	nt
O=C1C(=O)c2cccnc2-c2ncccc21	nt	nt	50*	-9	49*	1	GFP quench dose=>67
O=C(Nc1ccc(C(=O)O)cc1)/C(=C\c1ccccc1)NC(=O)c1ccco1	-6	14	8.6*	-2	-2	-1
Nc1cc2nsnc2cc1Br	-130	25	10*	0	26*	9.5*
Cc1ccc(S(=O)(=O)N(C)C[C@H]2Oc3c(NS(=O)(=O)c4cccs4)cccc3C(=O)N([C@H](C)CO)C[C@H]2C)cc1	0	nt	nt	nt	nt	nt
C[C@@H]1CCCCO[C@H](CN(C)S(=O)(=O)c2cn(C)cn2)[C@H](C)CN([C@@H](C)CO)C(=O)c2cc(NS(=O)(=O)c3cccs3)ccc2O1	2	nt	nt	nt	nt	nt
CC(C)c1ccc(OCC(=O)N2CCc3ccccc3C2)cc1	-10	?	-1	-9	nt	nt	JMH597 growth rt=12;BB721 const-QS lum=85*;BB721 growth rt=12;AI-2 QS JMH597=90*
COc1ccc(S(=O)(=O)Nc2ccc(-n3cccc3)cc2)cc1	-3	-96*	-4	-43	nt	nt	JMH597 growth rt=-1;BB721 const-QS lum=94*;BB721 growth rt=-50;AI-2 QS JMH597=99*
CCCNC(=O)N1C[C@@H](C)[C@@H](OC)CN(C)C(=O)c2cc(NC(=O)CC)ccc2OC[C@@H]1C	-19	nt	nt	nt	nt	nt
O=C(C[C@@H]1C=C[C@@H](NC(=O)C2CC2)[C@H](CO)O1)Nc1nccs1	11	nt	nt	nt	nt	nt
CC(=O)N(C)C[C@@H]1Oc2cc(-c3ccc(C)cc3)ccc2S(=O)(=O)N([C@H](C)CO)C[C@@H]1C	-10	nt	nt	nt	nt	nt
